Here are results for eight molecules from PubChem BioAssay (NCI).

This is part of a sample that, as a whole, favours compounds with a hit. Of some 83,000 tested, about 20% had one in any assay.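 Single-concentration screen, 48 h exposure, 96-well plates. Endpoint: percent growth. Below 10 = active.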 Values without a mark were called inactive. Active and inactive are the calls of the source.

Among the test systems are SK-MEL-2 melanoma; EKVX NSCLC; SN12C renal; UO-31 renal; TK-10 renal; ACHN renal; CAKI-1 renal; A498 renal; CCRF-CEM leukemia; MOLT-4 leukemia; RPMI-8226 leukemia; OVCAR-8 ovarian; OVCAR-5 ovarian; OVCAR-4 ovarian; SK-OV-3 ovarian; HS 578T breast; NCI/ADR-RES ovarian; OVCAR-3 ovarian; IGROV1 ovarian.
Holding throughout (experiment): NCI-60 one-dose screen, 48 h (100 = growth as untreated, 0 = no growth, -100 = all killed)
Holding throughout (conditions): 10 µM unless noted

As for `O=C(NC(Cc1nnc2n(Cc3ccccc3)c(=O)c3c4c(sc3n12)CCCC4)c1ccc(Cl)cc1)c1ccccc1` (configuration not stated), the growth is 95.7% with SK-MEL-2 melanoma; 94.6% in the experiment on EKVX NSCLC; 92.4% in the experiment on SN12C renal; -5.74% (active) in the experiment on UO-31 renal; 99% in the experiment with TK-10 renal; 67.5% in the experiment on ACHN renal. The growth is 94.3% in the experiment on CAKI-1 renal; 83.5% in the experiment with A498 renal; 80.5% in the experiment with CCRF-CEM leukemia; 53.1% in the experiment with MOLT-4 leukemia; 67.9% with RPMI-8226 leukemia; 91.3% with OVCAR-8 ovarian. Moreover, the growth was 104% in the experiment on OVCAR-5 ovarian; 81% with OVCAR-4 ovarian; 109% in the experiment with SK-OV-3 ovarian; 91.3% in the experiment on HS 578T breast; 93.9% with NCI/ADR-RES ovarian.
Consider `COc1ccc2c(c1)C(=O)/C(=C/c1ccc(OCC(=O)Nc3nccs3)cc1)O2`, for which the growth in the experiment with SK-MEL-2 melanoma is 112%; in the experiment with EKVX NSCLC, 32.7%; in the experiment with SN12C renal it was 48.2%; in the experiment with UO-31 renal, -80.8% (active); with TK-10 renal, 93.9%; in the experiment with ACHN renal, 49%. Moreover, the growth in the experiment with CAKI-1 renal was -78.4% (active); in the experiment on A498 renal, 99.7%; in the experiment with CCRF-CEM leukemia, -73.8% (active); in the experiment on MOLT-4 leukemia, -72.9% (active); in the experiment on RPMI-8226 leukemia, -53.8% (active); with OVCAR-8 ovarian it was 19.1%. For the same molecule, the growth in the experiment on OVCAR-5 ovarian was -31.5% (active); in the experiment on OVCAR-4 ovarian, 48.3%; with SK-OV-3 ovarian, 37.9%; in the experiment with OVCAR-3 ovarian it was -24.4% (active); with HS 578T breast, 56.2%; in the experiment with NCI/ADR-RES ovarian it was 56.9%.
Consider `C(=N\Nc1ncc(-c2cc3cc4c(cc3o2)OCO4)s1)/c1ccco1`, for which the growth is 90.8% in the experiment with SK-MEL-2 melanoma; 59.3% with EKVX NSCLC; 38.9% in the experiment on SN12C renal; -43.4% (active) with UO-31 renal; 50.7% in the experiment on TK-10 renal; 11.1% with ACHN renal. The growth is 9.09% (active) with CAKI-1 renal; 71.1% in the experiment with A498 renal; 17.5% in the experiment with CCRF-CEM leukemia; 9.91% (active) in the experiment with MOLT-4 leukemia; 30.9% in the experiment on RPMI-8226 leukemia; 23.7% in the experiment with OVCAR-8 ovarian. The growth was 58% in the experiment on OVCAR-5 ovarian; 32.5% with OVCAR-4 ovarian; 30.2% in the experiment with IGROV1 ovarian; 8.65% (active) in the experiment on OVCAR-3 ovarian; 70.6% in the experiment on HS 578T breast; 34.7% in the experiment with NCI/ADR-RES ovarian.
In the case of `O=c1c2c3c(sc2n2c(-c4cn(-c5ccccc5)nc4-c4ccc(Cl)cc4)nnc2n1Cc1ccccc1)CCCC3`, the growth was 97.8% in the experiment with SK-MEL-2 melanoma; 87.1% in the experiment on EKVX NSCLC; 91.2% in the experiment with SN12C renal; 4.67% (active) in the experiment on UO-31 renal; 107% with TK-10 renal; 99.2% with ACHN renal. In addition, the growth in the experiment with CAKI-1 renal was 100%; in the experiment on A498 renal, 100%; with CCRF-CEM leukemia it was 81.1%; with MOLT-4 leukemia, 85.4%; in the experiment with RPMI-8226 leukemia, 94.1%; with OVCAR-8 ovarian it was 97.1%. Further, the growth is 103% with OVCAR-5 ovarian; 95.5% in the experiment with OVCAR-4 ovarian; 109% in the experiment with SK-OV-3 ovarian; 103% in the experiment on OVCAR-3 ovarian; 96.9% in the experiment on HS 578T breast; 101% in the experiment on NCI/ADR-RES ovarian.
As for `CCOP(=O)(OCC)C1CP(=O)(c2ccccc2)CC(C)=C1Cl` (configuration not stated), the growth in the experiment with SK-MEL-2 melanoma is 102%; in the experiment on EKVX NSCLC, 107%; in the experiment with SN12C renal, 96%; in the experiment with UO-31 renal it was 68.1%; in the experiment on TK-10 renal it was 77.1%; in the experiment on ACHN renal, 109%. Besides, the growth is 108% with CAKI-1 renal; 111% in the experiment on A498 renal; -90.6% (active) in the experiment with CCRF-CEM leukemia; 93% in the experiment with MOLT-4 leukemia; 69.6% with RPMI-8226 leukemia; 85.7% in the experiment on OVCAR-8 ovarian. Besides, the growth with OVCAR-5 ovarian is 97.8%; in the experiment on OVCAR-4 ovarian, 107%; in the experiment with SK-OV-3 ovarian, 127%; with OVCAR-3 ovarian, 104%; in the experiment with HS 578T breast it was 112%; with NCI/ADR-RES ovarian, 93.5%.
`Cn1c(I)c(C#C[Si](C)(C)C)c(=O)n(C(=O)c2ccccc2)c1=O`: the growth with SK-MEL-2 melanoma was 81%; with EKVX NSCLC, 91.2%; with SN12C renal, 51%; in the experiment on UO-31 renal it was -78.4% (active); in the experiment with TK-10 renal, 43.6%; in the experiment on ACHN renal, 11.5%. Further, the growth in the experiment with CAKI-1 renal is 40.9%; in the experiment with A498 renal, 105%; in the experiment with CCRF-CEM leukemia, -57.5% (active); in the experiment on MOLT-4 leukemia, -69.9% (active); with RPMI-8226 leukemia, -9.86% (active); in the experiment with OVCAR-8 ovarian, -20.6% (active). Further, the growth in the experiment with OVCAR-5 ovarian is 60.9%; in the experiment with OVCAR-4 ovarian it was 39.5%; in the experiment on SK-OV-3 ovarian, 101%; in the experiment with OVCAR-3 ovarian, 14.2%; in the experiment with HS 578T breast it was 41%; in the experiment with NCI/ADR-RES ovarian it was 88.1%.
For the molecule `COc1ccc2c(c1)O/C(=C\c1cccc(OCC(=O)Nc3nc4ccccc4s3)c1)C2=O`, the growth was 91.8% with SK-MEL-2 melanoma; 100% with EKVX NSCLC; 43.7% with SN12C renal; -61.3% (active) with UO-31 renal; 132% with TK-10 renal; 98.2% in the experiment with ACHN renal. In addition, the growth is -88.3% (active) in the experiment with CAKI-1 renal; 110% in the experiment with A498 renal; -61.4% (active) in the experiment on CCRF-CEM leukemia; 18.4% with MOLT-4 leukemia; 53.4% in the experiment on RPMI-8226 leukemia; 5.46% (active) in the experiment on OVCAR-8 ovarian. The growth in the experiment with OVCAR-5 ovarian is 95.7%; in the experiment on OVCAR-4 ovarian it was 81.7%; in the experiment with SK-OV-3 ovarian it was 99.1%; in the experiment with OVCAR-3 ovarian, 88.6%; with HS 578T breast, 93.8%; with NCI/ADR-RES ovarian, -60.1% (active).
With `COc1ccc(C(=O)Nn2c(NCC(=O)N3c4ccccc4Sc4ccccc43)nnc2-c2ccc(O)cc2)cc1`, the growth in the experiment on SK-MEL-2 melanoma was 108%; in the experiment on EKVX NSCLC, 108%; in the experiment with SN12C renal, 94.7%; in the experiment on UO-31 renal, 98.1%; with TK-10 renal it was 109%; in the experiment with ACHN renal, 103%. Besides, the growth with CAKI-1 renal is 107%; with A498 renal, 90.2%; in the experiment with CCRF-CEM leukemia it was 110%; in the experiment on MOLT-4 leukemia it was 110%; in the experiment with RPMI-8226 leukemia, 105%; in the experiment on OVCAR-8 ovarian, 101%. For the same molecule, the growth in the experiment on OVCAR-5 ovarian was 89.3%; with OVCAR-4 ovarian, 120%; in the experiment with SK-OV-3 ovarian, 105%; with IGROV1 ovarian, 110%; in the experiment on NCI/ADR-RES ovarian, 97.8%.
